{
  "source": "the supplement of paper PMC8728848",
  "binders": {"B1": {"name": "SalT (Orysata sativa) (protein)", "chain": "MTLVKIGLWGGNGGSAQDISVPPKKLLGVTIYSSDAIRSIAFNYIGVDGQEYAIGPWGGGEGTSTEIKLGSSEHIKEISGTHGPVYDLADIVTYLKIVTSANNTYEAGVPNGKEFSIPLQDSGHVVGFFGRSGTLIDAIGIYVHPILEQKLISEEDLNSAVDHHHHHH"}, "B2": {"name": "Gal 1 (Canis lupus) (protein)", "chain": "MACGLVASNLSLKPGQCLRVQCEVVPEAKSFVLNLGKDGDNLCLHFNPRFEAHGDVNTIVCNSKDGGAWGEELRESAFPFQPGTVTEVCISFDQADLTIKLPDGYTFKFPNRLNLEAISYLAADGDMKIKCLAFD"}},
  "test_in_all_cases": "glycan array binding signal (z-score within array); higher = stronger binding",
  "conditions_in_all_cases": "glycan notation: IUPAC condensed, linker removed",
  "key": {"[1]": {"target": "Man(a1-3)[Man(a1-6)]Man(a1-6)[Man(a1-3)]Man(b1-4)GlcNAc(b1-4)GlcNAc", "method_in_brief": "(§1)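 Arrays were curated from the Consortium for Functional Glycomics database, 3228 in total, and kept only where the protein sequence was available. Binding is expressed as a within-array Z-score. This score was averaged across arrays of the same protein sequence at different concentrations or buffers and across linkers, and negative values can be read as non-binding.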"}, "[2]": {"target": "Man(a1-3)[Man(a1-6)]Man(b1-4)GlcNAc(b1-4)GlcNAc", "method_in_brief": "as §1"}, "[3]": {"target": "Neu5Ac(a2-3)Gal(b1-3)GalNAc(b1-4)[Neu5Ac(a2-3)]Gal(b1-4)Glc", "method_in_brief": "as §1"}, "[4]": {"target": "Neu5Ac(a2-3)Gal(b1-4)[Fuc(a1-3)]GlcNAc(b1-3)Gal(b1-4)[Fuc(a1-3)]GlcNAc(b1-3)Gal(b1-4)[Fuc(a1-3)]GlcNAc", "method_in_brief": "as §1"}, "Neu5Ac(a2-6)Gal": {"target": "Neu5Ac(a2-6)Gal", "method_in_brief": "as §1"}, "[5]": {"target": "Neu5Ac(a2-6)Gal(b1-4)GlcNAc(b1-2)Man(a1-3)[Neu5Ac(a2-6)Gal(b1-4)GlcNAc(b1-2)Man(a1-6)]Man(b1-4)GlcNAc(b1-4)GlcNAc", "method_in_brief": "as §1"}, "[6]": {"target": "Neu5Ac(a2-6)Gal(b1-4)GlcNAc(b1-2)Man(a1-3)[Neu5Ac(a2-6)Gal(b1-4)GlcNAc(b1-2)Man(a1-6)]Man(b1-4)GlcNAc(b1-4)[Fuc(a1-6)]GlcNAc", "method_in_brief": "as §1"}, "[7]": {"target": "Neu5Ac(a2-6)Gal(b1-4)GlcNAc(b1-2)Man(a1-6)[Man(a1-3)]Man(b1-4)GlcNAc(b1-4)GlcNAc", "method_in_brief": "as §1"}, "[8]": {"target": "Neu5Ac(a2-6)Gal(b1-4)GlcNAc(b1-3)GalNAc", "method_in_brief": "as §1"}, "Neu5Ac(a2-6)GalNAc": {"target": "Neu5Ac(a2-6)GalNAc", "method_in_brief": "as §1"}, "[9]": {"target": "Neu5Ac(a2-6)GalNAc(b1-4)GlcNAc6S", "method_in_brief": "as §1"}, "Fuc(a1-2)Gal(b1-3)GalNAc": {"target": "Fuc(a1-2)Gal(b1-3)GalNAc", "method_in_brief": "as §1"}, "[10]": {"target": "Fuc(a1-2)Gal(b1-3)GalNAc(b1-3)Gal", "method_in_brief": "as §1"}, "[11]": {"target": "Fuc(a1-2)Gal(b1-3)GlcNAc(b1-3)[Fuc(a1-3)[Gal(b1-4)]GlcNAc(b1-6)]Gal(b1-4)Glc", "method_in_brief": "as §1"}, "[12]": {"target": "Fuc(a1-2)Gal(b1-4)GlcNAc(b1-3)Gal(b1-4)GlcNAc(b1-3)Gal(b1-4)GlcNAc", "method_in_brief": "as §1"}, "Fuc(a1-2)Gal6S(b1-4)Glc": {"target": "Fuc(a1-2)Gal6S(b1-4)Glc", "method_in_brief": "as §1"}, "[13]": {"target": "Gal(a1-3)Gal(b1-3)[Fuc(a1-4)]GlcNAc(b1-2)Man(a1-3)[Gal(a1-3)Gal(b1-3)[Fuc(a1-4)]GlcNAc(b1-2)Man(a1-6)]Man(b1-4)GlcNAc(b1-4)GlcNAc", "method_in_brief": "as §1"}, "[14]": {"target": "Gal(b1-3)Gal(b1-4)GlcNAc(b1-2)Man(a1-3)[Gal(b1-3)Gal(b1-4)GlcNAc(b1-2)Man(a1-6)]Man(b1-4)GlcNAc(b1-4)GlcNAc", "method_in_brief": "as §1"}, "[15]": {"target": "Gal(b1-3)GalNAc(b1-3)Gal(a1-4)Gal(b1-4)Glc", "method_in_brief": "as §1"}, "[16]": {"target": "Gal(b1-3)GalNAc(b1-4)Gal(b1-4)Glc", "method_in_brief": "as §1"}, "[17]": {"target": "Gal(b1-4)GlcNAc(a1-6)Gal(b1-4)GlcNAc", "method_in_brief": "as §1"}, "[18]": {"target": "Gal(b1-4)GlcNAc(b1-2)Man(a1-3)Man(b1-4)GlcNAc(b1-4)GlcNAc", "method_in_brief": "as §1"}, "[19]": {"target": "Gal(b1-4)GlcNAc(b1-2)[Gal(b1-4)GlcNAc(b1-4)]Man(a1-3)[Gal(b1-4)GlcNAc(b1-2)Man(a1-6)]Man(b1-4)GlcNAc(b1-4)GlcNAc", "method_in_brief": "as §1"}, "[20]": {"target": "Gal(b1-4)GlcNAc(b1-2)[Gal(b1-4)GlcNAc(b1-4)]Man(a1-3)[Gal(b1-4)GlcNAc(b1-2)[Gal(b1-4)GlcNAc(b1-6)]Man(a1-6)]Man(b1-4)GlcNAc(b1-4)GlcNAc", "method_in_brief": "as §1"}, "Gal3S(b1-3)GlcNAc": {"target": "Gal3S(b1-3)GlcNAc", "method_in_brief": "as §1"}, "Gal3S(b1-4)GlcNAc6S": {"target": "Gal3S(b1-4)GlcNAc6S", "method_in_brief": "as §1"}, "[21]": {"target": "Gal3S(b1-4)[Fuc(a1-3)]Glc6S", "method_in_brief": "as §1"}, "GalNAc(a1-3)GalNAc": {"target": "GalNAc(a1-3)GalNAc", "method_in_brief": "as §1"}, "Glc(b1-6)Glc": {"target": "Glc(b1-6)Glc", "method_in_brief": "as §1"}, "GlcA(b1-3)GlcNAc": {"target": "GlcA(b1-3)GlcNAc", "method_in_brief": "as §1"}, "[22]": {"target": "GlcNAc(a1-4)Gal(b1-4)GlcNAc(b1-3)Gal(b1-4)Glc", "method_in_brief": "as §1"}, "GlcNAc(b1-6)GalNAc": {"target": "GlcNAc(b1-6)GalNAc", "method_in_brief": "as §1"}, "[23]": {"target": "Neu5Ac(a2-3)Gal(b1-3)GalNAc6S", "method_in_brief": "as §1"}, "[24]": {"target": "Neu5Ac(a2-3)Gal(b1-3)GlcNAc(b1-3)Gal(b1-4)GlcNAc", "method_in_brief": "as §1"}, "[25]": {"target": "Neu5Ac(a2-3)Gal(b1-3)GlcNAc6S", "method_in_brief": "as §1"}, "[26]": {"target": "Neu5Ac(a2-3)Gal(b1-4)GlcNAc(b1-2)Man(a1-3)[GlcNAc(b1-2)Man(b1-4)GlcNAc(b1-2)Man(a1-6)]Man(b1-4)GlcNAc(b1-4)GlcNAc", "method_in_brief": "as §1"}, "[27]": {"target": "Neu5Ac(a2-3)Gal(b1-4)[Fuc(a1-3)]GlcNAc(b1-6)[Gal(b1-3)]GalNAc", "method_in_brief": "as §1"}, "[28]": {"target": "Neu5Ac(a2-3)Gal6S(b1-4)[Fuc(a1-3)]GlcNAc", "method_in_brief": "as §1"}, "[29]": {"target": "Neu5Ac(a2-3)GalNAc(b1-4)GlcNAc", "method_in_brief": "as §1"}, "[30]": {"target": "Neu5Ac(a2-3)[GalNAc(b1-4)]Gal(b1-4)Glc", "method_in_brief": "as §1"}},
  "note": "The sample as a whole holds a higher share of the strongest signals than the screen did.",
  "data": [
    {"binder": "B1", "values": [
      {"measurement": "glycan array binding signal (z-score)", "setting": "[1]", "result": 3.62},
      {"measurement": "glycan array binding signal (z-score)", "setting": "[2]", "result": 4.94},
      {"measurement": "glycan array binding signal (z-score)", "setting": "[3]", "result": -0.304},
      {"measurement": "glycan array binding signal (z-score)", "setting": "[4]", "result": -0.305},
      {"measurement": "glycan array binding signal (z-score)", "setting": "Neu5Ac(a2-6)Gal", "result": -0.305},
      {"measurement": "glycan array binding signal (z-score)", "setting": "[5]", "result": 2.81},
      {"measurement": "glycan array binding signal (z-score)", "setting": "[6]", "result": 0.435},
      {"measurement": "glycan array binding signal (z-score)", "setting": "[7]", "result": 4.96},
      {"measurement": "glycan array binding signal (z-score)", "setting": "[8]", "result": -0.296},
      {"measurement": "glycan array binding signal (z-score)", "setting": "Neu5Ac(a2-6)GalNAc", "result": -0.307},
      {"measurement": "glycan array binding signal (z-score)", "setting": "[9]", "result": -0.303}
    ]},
    {"binder": "B2", "values": [
      {"measurement": "glycan array binding signal (z-score)", "setting": "Fuc(a1-2)Gal(b1-3)GalNAc", "result": -0.289},
      {"measurement": "glycan array binding signal (z-score)", "setting": "[10]", "result": -0.33},
      {"measurement": "glycan array binding signal (z-score)", "setting": "[11]", "result": 0.066},
      {"measurement": "glycan array binding signal (z-score)", "setting": "[12]", "result": 0.432},
      {"measurement": "glycan array binding signal (z-score)", "setting": "Fuc(a1-2)Gal6S(b1-4)Glc", "result": -0.234},
      {"measurement": "glycan array binding signal (z-score)", "setting": "[13]", "result": -0.274},
      {"measurement": "glycan array binding signal (z-score)", "setting": "[14]", "result": 6.47},
      {"measurement": "glycan array binding signal (z-score)", "setting": "[15]", "result": -0.328},
      {"measurement": "glycan array binding signal (z-score)", "setting": "[16]", "result": -0.297},
      {"measurement": "glycan array binding signal (z-score)", "setting": "[17]", "result": 2.97},
      {"measurement": "glycan array binding signal (z-score)", "setting": "[18]", "result": 1.75},
      {"measurement": "glycan array binding signal (z-score)", "setting": "[19]", "result": 5.5},
      {"measurement": "glycan array binding signal (z-score)", "setting": "[20]", "result": 6.78},
      {"measurement": "glycan array binding signal (z-score)", "setting": "Gal3S(b1-3)GlcNAc", "result": 3.33},
      {"measurement": "glycan array binding signal (z-score)", "setting": "Gal3S(b1-4)GlcNAc6S", "result": 4.69},
      {"measurement": "glycan array binding signal (z-score)", "setting": "[21]", "result": -0.286},
      {"measurement": "glycan array binding signal (z-score)", "setting": "GalNAc(a1-3)GalNAc", "result": -0.323},
      {"measurement": "glycan array binding signal (z-score)", "setting": "Glc(b1-6)Glc", "result": -0.343},
      {"measurement": "glycan array binding signal (z-score)", "setting": "GlcA(b1-3)GlcNAc", "result": -0.294},
      {"measurement": "glycan array binding signal (z-score)", "setting": "[22]", "result": -0.318},
      {"measurement": "glycan array binding signal (z-score)", "setting": "GlcNAc(b1-6)GalNAc", "result": -0.33},
      {"measurement": "glycan array binding signal (z-score)", "setting": "[23]", "result": -0.333},
      {"measurement": "glycan array binding signal (z-score)", "setting": "[24]", "result": 1.66},
      {"measurement": "glycan array binding signal (z-score)", "setting": "[25]", "result": -0.31},
      {"measurement": "glycan array binding signal (z-score)", "setting": "[26]", "result": 3.31},
      {"measurement": "glycan array binding signal (z-score)", "setting": "[27]", "result": -0.244},
      {"measurement": "glycan array binding signal (z-score)", "setting": "[28]", "result": -0.322},
      {"measurement": "glycan array binding signal (z-score)", "setting": "[29]", "result": -0.307},
      {"measurement": "glycan array binding signal (z-score)", "setting": "[30]", "result": -0.292},
      {"measurement": "glycan array binding signal (z-score)", "setting": "Neu5Ac(a2-6)Gal", "result": -0.257}
    ]}
  ]
}
